The list is not random: actives were taken first. Their share in the collection is about 11%.
HEK293 tox: kills HEK 293 cells | HEK 293 viability, ATP luminescence (CellTiter-Glo), 48-72 h | Potency, µM (top dose mostly 115 µM), usual class: inhibitors | hit rate 6.6% among 94,000 | AID 1345083; further: nearly all actives have a fitted effect of over 60% in size
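250 HEK 293 cells/well; compound by pintool; incubated 48 or 72 hr at 37 degree Celsius; CellTiter-Glo added, 10 min RT, luminescence imaged.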
NIH3T3 tox: cytotoxic compounds in NIH 3T3 cells; NIH 3T3 viability, CellTiter-Glo ATP luminescence, 48-72 h; Potency, µM (doses to about 96.7 µM), usual class: inhibitors; hit rate 4.3% among 94,000; further: nearly all actives have a fitted effect of over 55% in size
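Cytotoxicity was measured by CellTiter-Glo ATP luminescence after 48 or 72 h compound exposure at 37 °C. Mouse NIH 3T3 fibroblasts were seeded at 400 cells/well and dosed by 23 nL pin transfer.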
NPR1 antag: antagonists of human natriuretic peptide receptor Npr1. P16066. HEK293 hNpr1 GloSensor cGMP, ANP-stimulated luminescence. Potency, µM (top dose mostly 46.3 µM), most hits filed as inhibitors. hit rate 1.6% among 76,000; calls by dose curve; further: nearly all actives have a fitted effect of over 60% in size
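Compound pre-incubated 30 min at room temperature on GloSensor-loaded HEK293 cells stably carrying hNpr1 and the pGS-40F cGMP biosensor. Stimulation uses hNppA at 0.1 nM final; luminescence is taken at baseline and 20 min post-agonist.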
FLuc inh: inhibitors of firefly (Photinus pyralis) luciferase. purified P. pyralis luciferase, luminescence, biochemical. hit rate 2.5% among 76,000. AID 1347043. P08659. Potency, µM (series often up to 115 µM), hits mostly inhibitors; further: nearly all actives have a fitted effect of over 65% in size
Target sequence (P08659 whole entry, looked up): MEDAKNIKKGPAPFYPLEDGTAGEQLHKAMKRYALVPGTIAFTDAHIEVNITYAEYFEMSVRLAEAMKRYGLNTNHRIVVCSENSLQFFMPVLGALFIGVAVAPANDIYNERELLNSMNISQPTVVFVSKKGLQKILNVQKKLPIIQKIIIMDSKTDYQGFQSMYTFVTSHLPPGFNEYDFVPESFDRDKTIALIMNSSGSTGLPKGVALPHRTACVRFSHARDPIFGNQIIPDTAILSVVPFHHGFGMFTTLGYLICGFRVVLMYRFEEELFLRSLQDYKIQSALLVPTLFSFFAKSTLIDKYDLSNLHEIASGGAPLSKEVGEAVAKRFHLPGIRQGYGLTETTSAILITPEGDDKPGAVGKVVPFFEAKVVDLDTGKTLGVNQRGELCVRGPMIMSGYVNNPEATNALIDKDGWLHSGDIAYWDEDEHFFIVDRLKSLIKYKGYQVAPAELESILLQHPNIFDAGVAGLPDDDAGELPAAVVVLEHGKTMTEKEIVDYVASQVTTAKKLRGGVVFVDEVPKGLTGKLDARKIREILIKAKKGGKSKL
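Purified P. pyralis luciferase (10nM final) in 50mM Tris acetate pH 7.5, 10mM Mg acetate, 0.01% Tween-20, 0.05% BSA with 10uM D-luciferin and 10uM ATP. Compounds titrated qHTS. Luminescence imaged on CCD.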
Large screens that a line does not name were inactive. Unless noted, the call rests on the fitted dose curve; in most records, active means well fitted curve in the direction sought with a large enough effect; inconclusive means small, poorly fitted or top-dose-only effect, or another doubt; inactive means no such curve, though single readings can be large; an effect the other way counts as inactive or inconclusive.

COc1ccc(CC(=O)NC2CCCN(Cc3ccc(-c4cc(C)cc(C)c4)cc3)C2)cc1 (centres undefined)	HEK293 tox 22µM, NIH3T3 tox 18µM (no result: NPR1 antag, FLuc inh)
O=C(NCC1CN(Cc2cccc(O)c2)CC12CN(c1ccccc1)C2)c1ccccc1 (centres undefined)	HEK293 tox inconclusive, NIH3T3 tox 28.2µM
CC(C)(C)c1ccc(C(=O)N2CCN(C(=O)c3nnn4c3COC(c3ccccc3)C4)CC2)cc1 (centres undefined)	HEK293 tox inconclusive, NIH3T3 tox inconclusive
COc1ccc(-c2cc(C(=O)NCC(F)(F)F)nn3cnnc23)cc1	NIH3T3 tox inconclusive (no result: NPR1 antag, FLuc inh)
OC[C@@H]1CNC[C@H]1C1CCN(Cc2ccc(Cl)c(F)c2)CC1	HEK293 tox 40µM, NIH3T3 tox inconclusive
O=C(O)c1cccc(-c2cnc3ccccc3c2)c1	none (no result: NPR1 antag, FLuc inh)
COCC(=O)N[C@H]1C[C@@H](Cc2cc(-c3ccc(OC)cc3)on2)C1(C)C	HEK293 tox 35.5µM, NIH3T3 tox 56.2µM, FLuc inh inconclusive
O=C(c1cnc2c(c1)N(C(=O)CCc1ccccc1)CCC2)N1CCC(c2ccccc2)CC1	HEK293 tox 79µM, NIH3T3 tox inconclusive
CN(C)c1cccc(-c2cnc(NC(=O)c3ccncc3)c3c2CCO3)c1	HEK293 tox inconclusive
O=[S+]([O-])(NC1CCN(Cc2ccc(-c3ccsc3)cc2)C1)c1cccc(C(F)(F)F)c1 (centres undefined)	HEK293 tox 28µM, NIH3T3 tox 16µM (no result: NPR1 antag, FLuc inh)
Cc1ccc(-c2nc(C(=O)NCc3ccc(Cl)cc3)no2)cc1	none
O=c1cc(-c2ccncc2)oc2c(-c3cccc4[nH]ccc34)nccc12	HEK293 tox 25µM, NIH3T3 tox inconclusive
CC1=NS(=O)(=O)N(C)C=C1C(=O)OCc1nc(-c2ccccc2)no1	HEK293 tox inconclusive
O=C(Nc1cccc(F)c1)C1CCCN(Cc2cccc(-c3ccc(F)cc3F)c2)C1 (centres undefined)	HEK293 tox 20µM, NIH3T3 tox 45µM (no result: NPR1 antag, FLuc inh)
Cc1nc2c(c(-c3ccc(Cl)cc3)n1)CCN(C(=O)Nc1ccc(Cl)cc1)CC2	HEK293 tox inconclusive, NIH3T3 tox inconclusive, FLuc inh inconclusive
Cn1ncc2c(C(=O)NCc3ccc(C(F)(F)F)cc3)cc(-c3cccc(F)c3)nc21	HEK293 tox inconclusive, NIH3T3 tox 45µM (no result: NPR1 antag, FLuc inh)
Cn1cncc1CNC(=O)c1nc(-c2cccc(N3CCOCC3)c2)cc2c1ccn2C	HEK293 tox inconclusive, NIH3T3 tox 50.1µM
O=C(NCC1Cn2cccc2C(=O)N1Cc1ccccc1)c1cccc2nccnc12 (centres undefined)	HEK293 tox inconclusive
COc1cccc(-c2ccnc(-c3nnc(C)n3CCN3CCOCC3)c2)c1	HEK293 tox inconclusive
O=C1NC(=NC2CCCCC2)C2(CCN(CC3CC3)CC2)N1c1cc(F)cc(F)c1	NIH3T3 tox inconclusive (no result: NPR1 antag, FLuc inh)
COc1cccc(-c2ccc(C(=O)N3CCC(NC(=O)c4ccccc4Cl)CC3)cc2)c1	HEK293 tox 39.8µM, NIH3T3 tox inconclusive (no result: NPR1 antag, FLuc inh)
Cc1cccc(C(=O)N2C(C(=O)NC(C)c3ccccc3)COC23CCC(C)CC3)c1 (centres undefined)	HEK293 tox inconclusive, NIH3T3 tox inconclusive
O=C(NCc1ccccc1F)C1CCc2nnc(C3CCN([S+](=O)([O-])c4ccccc4Cl)CC3)n21 (centres undefined)	none (no result: NPR1 antag, FLuc inh)
Cc1ccc(C2Cn3nnc(C(=O)N4CCC(C(=O)NCCC5=CCCCC5)CC4)c3CO2)cc1 (centres undefined)	FLuc inh 10µM
COCCNc1ncc(-c2cccc(F)c2)c2c1OCC2	HEK293 tox inconclusive, NIH3T3 tox inconclusive, FLuc inh 79µM
COc1ccc(CN2CCCCCNC(=O)CC2c2ccccc2)cc1Cc1c(C)noc1C (centres undefined)	HEK293 tox inconclusive, NIH3T3 tox 35.5µM
O=C(c1ccccc1)N1CCCC(C(=O)N2CCC(N3CCCC3=O)CC2)C1 (centres undefined)	none (no result: NPR1 antag, FLuc inh)
O=[S+]1([O-])NCC2(CCCN(Cc3cccc(C(F)(F)F)c3)C2)Oc2ncccc21 (centres undefined)	HEK293 tox inconclusive (no result: NPR1 antag, FLuc inh)
NC1CCc2nn(CC(=O)N(Cc3ccccc3)Cc3ccco3)c(=O)n2CC1 (centres undefined)	none
CN1C(=O)COC[C@@H]1[C@H](O)c1ccc(NC(=O)c2ccc3c(c2)OCO3)cc1	FLuc inh inconclusive
CN1CCCN(C(=O)c2ccc(F)cc2)c2ccccc21	NIH3T3 tox inconclusive
CC(C)(C)C(=O)NCCNC(=O)c1ccc(-c2cccc(C(F)(F)F)c2)cc1	HEK293 tox 28.2µM, NIH3T3 tox inconclusive (no result: NPR1 antag, FLuc inh)
O=C(c1ccc2c(c1)OCO2)N1CCN(c2nnc3ccccn23)CC1	HEK293 tox inconclusive
COc1ccc2cc(C3CN(C(=O)c4cccn4C)CCO3)ccc2c1 (centres undefined)	HEK293 tox inconclusive, NIH3T3 tox 40µM, NPR1 antag 16µM, FLuc inh 4.5µM

Source: PubChem BioAssay
